The values below come from PubChem BioAssay (Tox21).

Values joined by “and” are separate entries in the source; they are usually repeats but may differ in a detail not shown here. Equal values may be shown once. Records with an inconclusive call do not appear. Active and inactive are the calls of the source. Unless noted, calls come from the whole dose curve; as a rule, active = well fitted curve in the direction sought with a large enough effect in the repeat runs; inconclusive = weak or mixed curves; inactive = no such curve, though single readings can be large; an effect the other way counts as inactive or inconclusive.

Assay [1] is described as follows: qHTS assay for small molecules that induce genotoxicity in human embryonic kidney cells expressing luciferase-tagged ATAD5 (AID 651632). Note: nearly all actives have a fitted effect of over 15% in size. Note: potency is the fitted concentration of half-maximal effect. Summed up:
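Reporter cells (HEK293T) express luciferase-tagged ATAD5, a protein that accumulates after DNA damage. Treat 16 hr at 37C/5% CO2, add Amplite, wait 30 min at RT, and read luminescence.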
In general terms: In qHTS, concentration-response curves come from the screen itself.

Assay [2] is described as follows: qHTS assay for small molecule agonists of the p53 signaling pathway - cell viability (AID 651633; calls by dose curve; note: nearly all actives have a fitted effect of over 30% in size; note: potency is the fitted concentration of half-maximal effect). The method in brief:
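p53RE-bla cells were treated with compound for 16 hours at 37 C. Cytotoxicity was then measured as CellTiter-Glo luminescence after 30 min at room temperature.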

The nature of assay [3]: qHTS assay for small molecule disruptors of the mitochondrial membrane potential - cell viability (AID 720634; calls by dose curve; note: nearly all actives have a fitted effect of over 20% in size; note: potency is the fitted concentration of half-maximal effect). Summed up:
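Measuring cytotoxicity alongside mitochondrial potential, the screen quantified ATP by luminescence in HepG2 cells after 1 hr compound incubation and a 30 min room-temperature CellTiter-Glo step.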

A short description of assay [4]: qHTS assay for small molecule disruptors of the mitochondrial membrane potential (AID 720635). Note: potency is the fitted concentration of half-maximal effect. Summed up: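 HepG2 cells exposed to compound 1 hr at 37C, then Mito-MPS dye 30 min. Ratio read of aggregate (540/590 nm) versus monomer (490/535 nm) fluorescence.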
Assay [5] can be described thus: qHTS assay to test for compound auto fluorescence at 590 nm (red) in HepG2 cells (AID 720674). Summed up: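 Seeding: 2,000 HepG2 cells/well, MEM/10% FBS, overnight 37 C. Dosing: compound vs DMSO. Incubation: 1 hr, 37 C, 5% CO2. Read: fluorescence 540 ex/590 em, Rose Bengal sodium as red reference.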
Assay [6] can be described thus: qHTS assay to test for compound auto fluorescence at 535 nm (green) in HepG2 cells (AID 720675). Note: potency is the fitted concentration of half-maximal effect.
A short description of assay [7]: qHTS assay to test for compound auto fluorescence at 460 nm (blue) in HEK293 cells (AID 720678). The method in brief:
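Blue-channel (Ex/Em 405/460 nm) intensity measured in HEK293 cultures after overnight compound exposure at 37C; signal expressed relative to triamterene. Cells plated 2,000 per well in 10% dialyzed FBS medium and allowed 4-5 hr to attach.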

A short description of assay [8]: qHTS assay to test for compound auto fluorescence at 590 nm (red) in HEK293 cells (AID 720679). The method in brief: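 Red-channel autofluorescence (Ex/Em 540/590 nm; Rose Bengal sodium reference) was measured after overnight 37C, 5% CO2 exposure of attached HEK293 cells, 2,000 per well in medium with 10% dialyzed FBS.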
Assay [9] in a line: qHTS assay for small molecules that induce genotoxicity in human embryonic kidney cells expressing luciferase-tagged ATAD5 - cell viability (AID 651634; calls by dose curve; note: nearly all actives have a fitted effect of over 25% in size; note: potency is the fitted concentration of half-maximal effect). The method in brief: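 Seeding of 2,000 HEK293T ATAD5-luciferase cells per well preceded pin-tool compound transfer. Plates sat 15.5 hr at 37C under 5% CO2, then fluorescence was read after 30 min with CellTiter-Fluor.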

As for `O=S1(=O)CC(Cl)(Cl)C(Cl)(Cl)C1`, the Potency in assay [1] was 4.86 µM (active); in assay [2] it was 3.06 µM (active); in [3] it was 15.4 µM (active); in assay [4], 12.2 µM (active). The Potency result in assay [5], in assay [6], in [7] and in [8] was “inactive” throughout.

On to `CCCCCCCCCOC(=O)c1ccc(O)cc1`, for which the Potency entry in [1], in [5], in assay [6], in [7] and in [8] was “inactive” in each case. Also, the Potency in [2] was 60.3 µM (active); in assay [4], 4.27 µM (active).

`C=CC(=O)OCC(CO)(COC(=O)C=C)COC(=O)C=C`: the Potency in [1] is 4.87 µM (active) and 5.45 µM (active); in assay [2] it was 4.34 µM (active). The Potency result in assay [5], in [6], in assay [7] and in assay [8] was “inactive” throughout.

On to `O=C(Nc1cccc([N+](=O)[O-])c1)c1cc2ccccc2cc1O`, for which the Potency result in assay [1], in assay [5], in assay [6], in [7] and in [8] was “inactive” in each case. The values for the Potency in assay [2] and in [4] were 3.86 µM (active) and 0.154 µM (active), respectively.

On to `O=c1[nH]sc2ccccc12`, for which the Potency entry in [1], in [9], in assay [3], in assay [5], in assay [6] and in [7] was “inactive” each time. For the same compound, the Potency entry in assay [8] was “inactive”. Further, in assay [4], the Potency was 27.3 µM (active).

Turning to `Cc1c(C)c2c(c(C)c1OC(=O)CCC(=O)O)CC[C@@](C)(CCC[C@H](C)CCC[C@H](C)CCCC(C)C)O2`, the Potency entry in assay [1], in assay [2], in assay [3], in assay [5], in assay [6] and in assay [7] was “inactive” throughout. Besides, the Potency entry in assay [8] is “inactive”.

`CC(C)CCCCCCCCCCCCCCC(=O)O`: the Potency entry in [1], in assay [5], in [6], in assay [7] and in assay [8] was “inactive” in each case. In addition, the Potency in assay [2] was 61.1 µM (active).

For the compound `CCCCCCCCCCCCc1ccc(O)cc1`, the Potency result in assay [1], in [3], in assay [5], in [6], in [7] and in assay [8] was “inactive” each time. In addition, the Potency in assay [2] was 24.3 µM (active); in [4], 2.73 µM (active).

For `OCCN1CCN(CC/C=C2/c3ccccc3Sc3ccc(C(F)(F)F)cc32)CC1`, the Potency entry in assay [1], in [5], in assay [6], in assay [7] and in assay [8] was “inactive” throughout. Also, in [2], the Potency is 29.8 µM (active).

`OCCCCCCCCCCCCBr`: the Potency entry in assay [1], in assay [3], in [5], in [6], in assay [7] and in assay [8] was “inactive” throughout. In addition, the Potency in assay [4] is 62.1 µM (active).

As to `CC(C)(C)c1ccc(C(=O)CCCN2CCC(OC(c3ccccc3)c3ccccc3)CC2)cc1`, the Potency in [2] was 21.1 µM (active). Moreover, the Potency result in [9], in assay [3], in [5], in assay [6], in assay [7] and in assay [8] was “inactive” each time.

For the compound `CCc1cc(Cc2cc(CC)c(N)c(CC)c2)cc(CC)c1N`, the Potency entry in assay [1], in assay [9], in assay [5], in assay [6], in [7] and in assay [8] was “inactive” each time. In assay [4], the Potency is 27.3 µM (active).

On to `CCCCCCCCCCCC(=O)NCCCN(C)C`, for which the Potency in assay [2] was 27.3 µM (active). In addition, the Potency entry in [5], in [6], in [7] and in [8] was “inactive” throughout.

Consider `C/C=C1/C(=O)C[C@H]2[C@@H]3CCC4=CC(=O)CC[C@]4(C)[C@H]3CC[C@]12C`, for which the Potency entry in [1], in assay [9], in assay [3], in assay [4], in assay [5] and in assay [6] was “inactive” in each case. Further, the Potency entry in assay [7] and in assay [8] was “inactive” throughout.

As for `CCOC(=O)c1nc(C(Cl)(Cl)Cl)n(-c2ccc(Cl)cc2Cl)n1`, the Potency result in [1], in assay [5], in assay [6], in assay [7] and in [8] was “inactive” in each case.

For `Nc1ccc2c3c(cccc13)-c1ccccc1-2`, the Potency entry in assay [1], in assay [5] and in assay [8] was “inactive” in each case. Moreover, the Potency in [4] is 4.91 µM (active); in [6], 39.8 µM (active).

Turning to `Oc1ccc(N=Nc2ccccc2)cc1`, the Potency entry in [2], in assay [5], in assay [6], in assay [7] and in [8] was “inactive” in each case. In addition, the Potency in assay [3] is 6.95 µM (active); in assay [4], 3.1 µM (active).

`[Cl][Au]([Cl])[Cl]`: the Potency in assay [2] was 68.6 µM (active); in assay [9] it was 30.6 µM (active). For the same compound, the Potency result in assay [3], in assay [5], in assay [6], in assay [7] and in [8] was “inactive” throughout.

With `CCN(CC)CCNC(=O)c1c(C)[nH]c(/C=C2\C(=O)Nc3ccc(F)cc32)c1C`, the Potency in [2] was 11.9 µM (active). Moreover, the Potency entry in assay [3], in assay [5], in assay [6], in [7] and in assay [8] was “inactive” throughout.

In the case of `On1ccccc1=S`, the Potency entry in [2], in [3], in assay [5], in assay [6], in [7] and in assay [8] was “inactive” throughout. Besides, in [4], the Potency is 0.762 µM (active).

As for `Cc1[nH]nc2c1N=C(c1ccccc1Cl)c1cc([N+](=O)[O-])ccc1N2`, the Potency is 1.93 µM (active) in assay [1], 30.6 µM (active) in assay [9] and 3.06 µM (active) in [4]. Also, the Potency entry in [3], in assay [5], in assay [6], in [7] and in assay [8] was “inactive” each time.

`CCC1=C[C@@H]2CN(C1)Cc1c([nH]c3ccccc13)[C@@](C(=O)OC)(c1cc3c(cc1OC)N(C)[C@H]1[C@@](O)(C(=O)OC)[C@H](OC(C)=O)[C@]4(CC)C=CCN5CC[C@]31[C@@H]54)C2`: the Potency in assay [1] is 2.37 µM (active); in assay [9] it was 1.19 µM (active). The Potency result in assay [3], in assay [5], in [6], in [7] and in assay [8] was “inactive” each time.

On to `O=Cc1cc(O)ccc1Br`, for which the Potency result in assay [1], in assay [3], in [5], in assay [6], in assay [7] and in assay [8] was “inactive” in each case. Moreover, the Potency in assay [4] was 62 µM (active).

Regarding `CCCCCCCCCCCCCCCC(=O)OC[C@H](O)[C@H]1OC(=O)C(O)=C1O`, the Potency result in assay [1], in [9], in assay [3], in [4], in assay [5] and in assay [6] was “inactive” in each case. Moreover, the Potency entry in assay [7] and in [8] was “inactive” each time.

As to `CNc1ccc(O)cc1`, the Potency entry in assay [9], in assay [5], in assay [6], in assay [7] and in assay [8] was “inactive” throughout.
